High-throughput results from PubChem BioAssay.
A selection: hits, their analogues and other compounds. The true share with any hit is near 3.2%.
Mtb FBA inh: Mtb fructose-bisphosphate aldolase inhibition | P9WQA3 | purified M. tuberculosis FBA, fluorescence read-out | 360,000 compounds, 2.3% hits | AID 588726 | inhibition, % at 1 µM; in the data active = inhibition above about 27%;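 note: 0% = vehicle and 100% = reference inhibitor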
Target sequence (P9WQA3 whole entry, looked up): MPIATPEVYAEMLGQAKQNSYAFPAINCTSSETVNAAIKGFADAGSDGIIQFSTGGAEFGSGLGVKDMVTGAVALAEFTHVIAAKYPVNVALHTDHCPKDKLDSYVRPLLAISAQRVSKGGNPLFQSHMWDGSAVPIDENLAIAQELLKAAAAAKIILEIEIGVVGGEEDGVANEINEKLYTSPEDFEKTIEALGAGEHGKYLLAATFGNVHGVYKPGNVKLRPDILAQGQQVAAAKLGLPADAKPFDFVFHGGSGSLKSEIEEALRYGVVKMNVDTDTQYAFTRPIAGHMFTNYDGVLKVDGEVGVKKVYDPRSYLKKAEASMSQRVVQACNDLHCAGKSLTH
GDH-TPI counter: inhibits GDH-TPI coupling enzymes, artifact for Mtb FBA screen; GDH-TPI coupled enzyme counterscreen, NADH absorbance; inhibition, % at 4.8 µM; 360,000 compounds, 1.2% hits; AID 588335; in the data active = inhibition above about 30%;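 note: 0% = DMSO wells and 100% = wells lacking the enzyme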
Rv3671c inh: inhibits the M. tuberculosis serine protease Rv3671c. P9WHR9. inhibition, % at 5.96 µM. 320,000 compounds, 0.048% hits. AID 2606; in the data active = inhibition above about 38%;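 note: extracellular domain of Rv3671c used as enzyme; 0% = enzyme with DMSO and 100% = no enzyme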
Target sequence (P9WHR9 whole entry, looked up, the tested form may be a part): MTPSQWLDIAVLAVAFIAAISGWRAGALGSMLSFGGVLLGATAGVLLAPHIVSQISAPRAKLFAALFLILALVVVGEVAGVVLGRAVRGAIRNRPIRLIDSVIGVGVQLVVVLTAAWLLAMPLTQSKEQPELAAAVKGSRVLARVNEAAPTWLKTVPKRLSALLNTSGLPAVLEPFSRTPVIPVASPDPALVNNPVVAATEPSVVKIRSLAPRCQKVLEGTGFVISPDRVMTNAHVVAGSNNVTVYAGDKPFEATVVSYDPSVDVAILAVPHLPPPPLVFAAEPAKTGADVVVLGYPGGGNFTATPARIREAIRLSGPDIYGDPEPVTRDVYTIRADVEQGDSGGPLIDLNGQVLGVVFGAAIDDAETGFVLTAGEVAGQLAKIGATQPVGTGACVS
PriA SSB inh: blocks PriA binding to SSB C-terminal tail. AlphaScreen SSBct-PriA binding, biotinylated peptide. inhibition, % at 33 µM. 430,000 compounds, 0.6% hits. AID 1272365; in the data active = inhibition mostly above about 37%, no sharp cut-off; inactive = mostly below about 20%;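 note: plate controls were negative control peptide for no effect and reference peptide for full effect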
Mtb UGM inh: inhibitors of M. tuberculosis UDP-galactopyranose mutase; inhibition, % at 10 µM; 320,000 compounds, 0.06% hits; P9WIQ1; purified UGM, fluorescence polarization probe displacement; in the data active = inhibition above about 10%, passing the limit was not always enough; inconclusive = no clear call, values can overlap the other calls
Mtb betalactam: beta-lactam sensitization of Mtb H37Rv. M. tuberculosis H37Rv growth with meropenem, percent inhibition. inhibition, % at 25 µM. AID 434955. 330,000 compounds, 0.27% hits; call rule not given here;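 note: growth measured after seven days incubation then overnight dye step; 0% = bacteria only wells and 100% = bacteria with antibiotic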
* hit, by the source's call; i = inactive; ? = inconclusive; nt = not tested or not shown; + = active, no number; ! = not active in a repeat.

SMILES | Mtb FBA inh | GDH-TPI counter | Rv3671c inh | PriA SSB inh | Mtb UGM inh | Mtb betalactam
O=C(CCCN1C(=O)c2cccc3cccc(c23)C1=O)NCC1CCCO1 (stereo not given) | nt | nt | nt | 12 | nt | nt
Cc1nn(-c2ccccc2)c(Cl)c1/C=C(/CC(=O)O)c1nc2ccccc2s1 | -1 | 25 | nt | 0 | nt | nt
COc1cc(OC)cc(-c2c(C#Cc3ccsc3)c3cc(-c4ccc(OC)nc4)ccc3n2C)c1 | 18 | 44* | -26 | -8 | 1 | 94
CCOC(=O)Nc1cccc2ccccc12 | 7 | -6 | 12 | -15 | 1 | 4
CN(C)CCN(C(=O)c1cccs1)c1nc2c(S(C)(=O)=O)cccc2s1 | nt | nt | nt | 3 | nt | nt
CN1CCN(c2oc(COc3ccc(-c4ccccc4)cc3)nc2C#N)CC1 | 1 | -12 | -4 | 60* | -1 | 79
Cc1nnsc1C(=O)NCCC(O)c1cccn1C (stereo not given) | nt | nt | nt | 0 | nt | nt
O=S(=O)(C1CC1)N1CCNCC1 | nt | nt | nt | -3 | nt | nt
O=C(CSc1cn(Cc2ccc(Br)cc2)c2ccccc12)Nc1ccc2c(c1)OCO2 | nt | nt | nt | -8 | nt | nt
C=CCn1cc(C=NNc2nc3ccccc3[nH]2)c2ccccc21 | nt | nt | nt | 61* | nt | nt
Nc1ccc(C(=O)NN=C/C=C/c2ccc([N+](=O)[O-])cc2)cc1 | nt | nt | nt | 4 | nt | nt
COc1ccc(Nc2cc(C)nc3ccc(OC)cc23)cc1 | 2 | 34* | 3 | 15 | 2 | -3
CN1C(C(=O)Nc2ccccn2)=C(O)c2ccccc2S1(=O)=O | -2 | 33* | 2 | -7 | -1 | 0
O=C(O)c1cnn2c(C(F)(F)F)cc(-c3ccco3)nc12 | -2 | 39* | 3 | -8 | -1 | 8
c1cnc2c(SCc3ccc(-c4nnco4)cc3)cccc2c1 | 16 | 15 | 0 | 74* | -1 | -4
Cc1cc2nc(-c3ccc[nH]c3=O)n(Cc3cccc(F)c3)c2cc1C | 149* | 23 | -5 | 2 | 1 | -5
CN(C)/C=C/c1onc(-c2c(Cl)cccc2Cl)c1C#N | -1 | 31* | -21 | 0 | 1 | -1
CCOc1ccc(C(=O)N/N=C(\c2ccccc2)c2ccccn2)cc1 | 0 | 32* | 8 | nt | 3 | 98
CCc1ccc(Nc2ccc(S(=O)(=O)N3CCOCC3)cc2[N+](=O)[O-])cc1 | -3 | 2 | 13 | 61* | -4 | 1
CC(=O)C(=Nc1ccccc1Cl)NNc1ccc(Cl)cc1 | -2 | 9 | -7 | 50* | -1 | 94
CCN(CC)Cc1c(O)ccc2c(=O)c(-c3ccc(Cl)cc3)coc12 | 43* | 24 | 3 | -4 | 1 | -1
COc1ccc(/C=C2\SC(=O)N(CCNC(=O)Cn3cnnn3)C2=O)cc1 | -2 | 22 | -4 | 5 | -1 | 3
O=c1[nH]cccc1-c1nc2ccccc2n1Cc1cccc(Cl)c1 | 135* | 3 | -3 | -1 | 0 | -1
CCCCNC(=O)c1nc(-c2ccncc2)oc1-c1ccccc1 | + | nt | nt | nt | nt | nt
O=C(Nc1ccc(F)cc1)N1CCN(c2ccc3nncn3n2)CC1 | nt | nt | nt | 1 | nt | nt
SMILES | Mtb FBA inh | GDH-TPI counter | Rv3671c inh | PriA SSB inh | Mtb UGM inh | Mtb betalactam
Cc1nc(SCC(=O)Nc2ccc(Cl)cc2[N+](=O)[O-])nc(C)c1C | -1 | 3 | -4 | 39* | -1 | -4
CCOC(=O)N1CCC(NC(=O)CSCc2nc(-c3ccc(OC)c(OC)c3)oc2C)CC1 | 10 | 4 | 4 | -7 | -1 | 5
O=C(NCCc1nc2c(c(C(F)(F)F)n1)CCCC2)c1cccnc1 | nt | nt | nt | -22 | nt | nt
Cc1oc(=O)c(NC(=O)c2ccccc2)cc1C(C)O (stereo not given) | 3 | 14 | 6 | -16 | -1 | 8
Cc1nc(Nc2ccccc2)sc1-c1ccccc1 | 0 | 10 | 6 | -26 | -2 | 52
CCCc1cc(=O)oc2c(C)c(O[C@@H]3O[C@H](CO)[C@@H](O)[C@H](O)[C@H]3O)ccc12 | 3 | 12 | 6 | -8 | 0 | ?
O=C(COC(=O)COc1cccc(Br)c1)NCc1ccc2c(c1)OCO2 | -3 | -1 | -3 | -7 | 11* | -5
O=S(=O)(c1ccc(Cl)cc1)c1nc(-c2ccco2)oc1NCc1ccc(F)cc1 | nt | nt | nt | 18 | nt | nt
COc1ccc(Nc2ccnc(Nc3ccc(OC)cc3)n2)cc1 | -1 | -9 | 10 | 45* | -1 | 20
Cc1ccc(/C=C(/C#N)C(=O)NC(C)c2ccccc2)o1 (stereo not given) | -1 | 23 | -8 | -1 | 1 | 1
CN(C)S(=O)(=O)c1cccc(NC(=O)COC(=O)c2cc3ccccc3oc2=O)c1 | 11 | 12 | -7 | -8 | 3 | 0
C[C@H](NC(=O)c1cccc(N2CCCS2(=O)=O)c1)c1ccc2c(c1)OCCO2 | nt | nt | nt | -5 | nt | nt
COC(=O)NC1(C(=O)Nc2nc(-c3ccccn3)cs2)CCCC1 | nt | nt | nt | 95* | nt | nt
O=C(Cn1cc(COc2ccc3ccc(=O)oc3c2)nn1)c1ccc(O)cc1 | 7 | 41* | nt | 0 | nt | nt
CC(C)[C@H](Nc1ccc(C(F)(F)F)cc1[N+](=O)[O-])C(=O)O | -7 | 6 | -1 | -1 | 3 | -10
O=C1OC(Cc2ccccn2)C(=O)C1=C1SCCS1 (stereo not given) | -3 | 41* | -1 | 1 | 0 | -6
COCC(C)NC(=O)c1cc(OC)cc(OC)c1 (stereo not given) | 2 | 4 | -6 | -4 | -3 | -1
O=C(Nc1cccnc1)c1cccc(-c2cc3ccccc3oc2=O)c1 | 3 | -2 | -4 | -4 | -5 | -2
CC(=O)NC(=S)Nc1ccc(-c2nc3ccc(C)cc3s2)cc1 | 6 | 5 | -5 | -16 | 3 | 54
Cc1cc(C)c2nc(C)cc(NC(=O)COc3ccc([N+](=O)[O-])cc3)c2c1 | nt | nt | nt | -10 | nt | nt
O=C(NCc1ccc(F)cc1)c1ccc(N2CCc3ccccc32)c([N+](=O)[O-])c1 | -4 | 1 | 4 | 74* | 1 | 4
CC(N)=Nc1ccc([N+](=O)[O-])cc1 | -1 | 7 | -2 | -2 | 14* | 4
C=CCn1c(=O)c(C#N)cc2c(=O)n3ccccc3nc21 | + | -1 | 2 | 0 | 1 | -11
COC(=O)C1=CN(Cc2ccccc2)C=C(C(=O)OC)C1c1cc(F)ccc1F | 122* | 8 | 6 | -40 | 1 | 3
COc1ccc(COc2cc(-c3cccc(OC)c3)nc3ccc(NC(C)=O)cc23)cc1 | 136* | 10 | -135 | -3 | -1 | -2
SMILES | Mtb FBA inh | GDH-TPI counter | Rv3671c inh | PriA SSB inh | Mtb UGM inh | Mtb betalactam
CN(C)c1ccc(/C=N/NC(=O)c2cnc3ccccc3c2)cc1 | -2 | 32* | 9 | i | 3 | 4
COC(=O)C1=C(NC(=O)NC(=O)N(c2ccc(Cl)cc2)S(=O)(=O)c2ccc(C)cc2)CCS1 | nt | nt | nt | -14 | nt | nt
CC(C)Oc1ccccc1C=NNc1ccccc1[N+](=O)[O-] | nt | nt | nt | 82* | nt | nt
O=C(CSc1ncn[nH]1)NN=Cc1ccc(Br)cc1 | nt | nt | nt | -4 | nt | nt
c1cnc2c(c1)ccc1cccnc12 | 3 | 1 | 0 | 102* | -2 | 86
Cc1nc(-c2ccccc2)sc1C(=O)NCCn1nc(-c2ccco2)ccc1=O | nt | nt | nt | -2 | nt | nt
Cc1nc(NC(=O)C2CCN(c3cc(C4CC4)ncn3)CC2)sc1C(=O)N(C)C | nt | nt | nt | -26 | nt | nt
CCCCN1C=C(C(=O)OC)C(c2ccccc2C(F)(F)F)C(C(=O)OC)=C1 | 14 | 3 | 7 | -13 | -3 | -5
COc1cc(/C=C/C(=O)Nc2nc3ccc(S(=O)(=O)N(C)C)cc3s2)cc(OC)c1OC | 25 | 48* | -19 | -14 | 0 | 4
CC1(C)CC(=O)C(C=Nc2ccc3cn[nH]c3c2)=C(O)C1 | 4 | 39* | -6 | -1 | -2 | -7
Cc1ccc(C=Nn2c(-c3ccco3)n[nH]c2=S)cc1 | nt | nt | nt | 9 | nt | nt
